# Sampled rows, rich in hits. Any-hit rate of the full collection: about 0.99%.
# TRPV1 agonist – HTS Assay for Compounds that Act as Agonists of the Vanilloid Receptor 1 | Transient receptor potential cation channel subfamily V member 1 (Homo sapiens), Q8NER1 | hit rate 0.19% among 320,000 | activation, % at 8.33 µM | TRPV1-expressing cells, Fluo-8 calcium influx, agonist mode | AID 540275, 2011; in the data active = activation above about 80%; inconclusive = between about 30% and that limit
#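 Fluo-8 calcium influx in TRPV1-expressing cells, kinetic read (ex 480/em 520 nm). Compound added and read 3 min for agonist activity, followed by capsaicin at EC20 final and 2 min further read for enhancement.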
# TRPML1 ag – qHTS for Agonists of the Human Mucolipin Transient Receptor Potential 1 (TRPML1) | Mucolipin-1 (Homo sapiens), Q9GZU1 | TRPML1-expressing cells, Ca2+ dye fluorescence, FDSS | activation, % (concentration not given with the values) | hit rate 0.12% among 410,000 | AID 624414, 2012; in the data active = activation above about 50%; inconclusive = mostly about 30% to 49%
#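 Agonist activity was taken from a 110 s kinetic Ca2+ dye read on the FDSS after pinning compounds onto TRPML1-DL cells. The cells were seeded at 1,500/well with Tet inducer, incubated about 16 h, then dye-loaded at room temperature.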
# TRPV1 potentiator – HTS Assay for Compounds that Act as Potentiators of the Vanilloid Receptor 1 | AID 540277, 2011 | potentiation, % at 8.33 µM | hit rate 0.02% among 320,000 | Transient receptor potential cation channel subfamily V member 1 (Homo sapiens), Q8NER1 | TRPV1-expressing cells, Fluo-8 calcium influx, capsaicin EC20 potentiation; in the data active = potentiation above about 80%; inconclusive = between about 30% and that limit
#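 Fluo-8 calcium influx in TRPV1-expressing cells, kinetic read (ex 480/em 520 nm). Compound added and read 3 min for agonist activity, followed by capsaicin at EC20 final and 2 min further read for enhancement.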
# TRPML1 inh – qHTS for Inhibitors of the Human Mucolipin Transient Receptor Potential 1 (TRPML1); activity change, negative = inhibition, % (test concentration not listed); hit rate 0.02% among 390,000; TRPML1-inducible cells, Ca2+ dye fluorescence, FDSS; hits give low values; inhibition of EC80 agonist-evoked calcium signal; AID 624415, 2012; Mucolipin-1 (Homo sapiens), Q9GZU1; in the data active = activity change below about -50%; inconclusive = between about -30% and that limit;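 also: stimulus is agonist 54-4 at its EC80 concentration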
#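 Tet-induced TRPML1-DL cells loaded with Ca8 no-wash calcium dye were read kinetically on FDSS. Compound addition was followed by EC80 agonist 54-4 (4 uM final); inhibition was read over 110 s.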
# TRHR agonist – qHTS for Small Molecule Agonists and Allosteric Enhancers of Human TRH Receptor: Primary Screen for Agonists; Thyrotropin-releasing hormone receptor (Homo sapiens), P34981; TRHR cells, calcium flux fluo-8, FDSS agonist mode; activation, % at 2 µM; hit rate 0.18% among 360,000; in the data active = activation above about 30%
# Target sequence (P34981 whole entry, looked up): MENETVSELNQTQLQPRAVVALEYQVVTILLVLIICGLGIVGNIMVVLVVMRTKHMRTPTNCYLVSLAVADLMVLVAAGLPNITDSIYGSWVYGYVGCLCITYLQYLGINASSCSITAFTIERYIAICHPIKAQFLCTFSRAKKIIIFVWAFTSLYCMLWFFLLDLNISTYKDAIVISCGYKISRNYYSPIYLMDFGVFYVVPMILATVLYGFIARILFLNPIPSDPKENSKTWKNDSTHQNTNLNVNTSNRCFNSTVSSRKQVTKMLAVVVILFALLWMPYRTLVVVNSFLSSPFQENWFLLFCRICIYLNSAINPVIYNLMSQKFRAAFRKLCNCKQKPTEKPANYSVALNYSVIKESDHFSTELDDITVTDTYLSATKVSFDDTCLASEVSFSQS
#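 Agonist-mode FDSS calcium read (Ex 480/Em 530, 1 s cycles) in 1536-well TRHR cells with fluo-8 dye, after 10-cycle baseline and 23 nL compound addition; TRH at EC20 (10 nM final) added afterwards for the enhancer phase.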
# TRHR enhancer – qHTS for Small Molecule Agonists and Allosteric Enhancers of Human TRH Receptor: Primary Screen for Enhancers; Thyrotropin-releasing hormone receptor (Homo sapiens), P34981; TRHR cells, fluo-8 calcium fluorescence, EC20 TRH enhancement; enhancement, % at 2 µM; hit rate 0.66% among 360,000; AID 493056, 2011; in the data active = enhancement above about 30%
#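 Enhancer read-out: after compound pinning and an initial kinetic agonist-mode read, an EC20 of TRH (10 nM final) was injected and fluo-8 calcium signal (Ex 480/Em 530) followed at 1 s/cycle for 100 cycles in TRHR-expressing cells.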
# Numbers stand for hits; . = inactive; ? = inconclusive; / = no result shown.
SMILES,TRPV1 agonist,TRPML1 ag,TRPV1 potentiator,TRPML1 inh,TRHR agonist,TRHR enhancer
CCCN1CNc2c(c(=O)[nH]c(=S)n2CCc2ccc(OC)cc2)C1,/,.,/,/,/,/
C(=C\c1ccc2ccccc2n1)/c1cccnc1,/,.,/,/,/,/
COc1ccc(CN(Cc2ccccc2)C(=O)c2ccno2)cc1COc1ccc(NC(C)=O)cc1,/,.,/,/,/,/
Cc1ccccc1-c1cc(C(=O)N2CCCC2)c2ccccc2n1,.,.,.,.,.,31
CSc1ccc(/C=C2\C(=N)N3N=C(CC(=O)N4CCOCC4)SC3=NC2=O)cc1,.,.,.,.,.,.
CC(Oc1ccc(Cl)cc1)C(=O)Nc1ccccc1N1CCOCC1 (stereo not given),/,74,/,.,/,/
CCOC(=O)N1CCN(C(=O)COC(=O)Cc2ccc(OC)cc2)CC1,.,.,.,.,.,34
O=C(Nc1cccc2ccccc12)c1cnn2c1NC(=C1CC1)C=C2C(F)F,/,.,/,/,/,/
Cc1ccc(S(=O)(=O)c2nc(Nc3nccs3)sc2Cl)cc1,.,.,.,.,.,30
Cc1ccc(OCC(=O)NCCN2CCCC2)cc1,.,.,.,.,.,.
CC1CC(C)CN(S(=O)(=O)c2ccc(C(C)(C)C)cc2)C1 (stereo not given),.,56,.,.,.,.
Cc1cc2c(s1)c1cnn(Cc3c(F)ccc(C)c3Cl)c(=O)c1n2C,/,/,/,/,.,.
O=C(O)c1ccc2c3c(cccc13)C(=O)N(c1ccccc1)C2=O,.,.,.,.,.,.
CCCCn1c(=O)[nH]c2nc3cc(N)ccc3nc2c1=O,?,74,.,.,108,.
C=CCn1c(=O)[nH]c2nc3cc(N=CN(C)C)c(C)cc3nc2c1=O,.,.,.,.,43,.
CCN(CC)S(=O)(=O)c1ccc2c(c1)[nH]c(=S)n2CC,.,.,.,.,.,38.3
COC(=O)c1c(C)sc(-c2c(-c3cccc(Cl)c3)[nH]c3c2c(=O)[nH]c(=O)n3C)c1O,/,.,/,.,36,.
COc1ccc2c(c1)C/C(=C\c1ccc(N(C)C)cc1)C2=O,/,71.6,/,/,/,/
CCN(Cc1ccccc1)C(=O)CN1C(=O)NC(CC)(c2ccc(F)cc2)C1=O (stereo not given),.,.,.,.,.,31
C[C@H]1CN([C@@H](C)CO)C(=O)CCCn2nncc2CO[C@H]1CN(C)S(=O)(=O)c1cccc(F)c1,/,.,/,-65.3,/,/
CCN1CCc2c(sc(NC(=O)Nc3ccc(Cl)c(Cl)c3)c2C(N)=O)C1,82,81,.,.,159,.
COc1cccc(CNC(=O)c2ccncc2)c1,.,.,.,.,.,32
O=C(Cc1ccc([N+](=O)[O-])cc1)OCc1ccc([N+](=O)[O-])cc1,.,.,.,.,.,.
O=S(=O)(c1cccc(-c2nnc3n2CCCCC3)c1)N1CCCC1,.,.,.,.,.,33.7
O=C(Nc1nnc(Cc2ccccc2)s1)C1CCN(C(=O)c2cccs2)CC1,/,.,/,/,/,/
N#Cc1nc(Nc2cc(F)cc(F)c2)c2ncn(C3CCCC3)c2n1,/,/,/,/,.,.
NC(=O)N/N=C/c1ccc(-c2ccc([N+](=O)[O-])cc2)o1,.,.,?,.,.,.
CC(C)(CCO)Nc1ncnc2onc(-c3ccc(F)cc3)c12,.,.,.,.,.,.
